Drawing on PubChem BioAssay AID463082 (The Scripps Research Institute Molecular Screening Center, 2010), this text covers inhibition for 24 compounds.

Out of some 330,000 compounds screened, about 4,900 (1.5%) were called active. The sample holds actives, similar compounds and a random draw of the others, so the mix is not that of the screen. Unmarked numbers belong to inactive results.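 Rule for the calls: active = inhibition above the mean inhibition across the screen plus 3 SD (cut at about 25% in these data); inactive = the rest.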

The target in this experiment is Platelet-activating factor acetylhydrolase (Homo sapiens) (UniProt Q13093). Briefly: inhibition of plasma PAF acetylhydrolase – biochemical, fluorescence polarization, human, primary screen (AID 463082).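 Note: inhibitors block binding of the rhodamine activity-based probe so polarization drops; 0% = enzyme with DMSO and 100% = wells lacking pPAFAH.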 The settings on record: recombinant pPAFAH, FP-rhodamine probe fluorescence polarization; at 3.39 µM; stronger effect = higher value. (In general: In fluorescence polarisation assays a small probe gives low polarisation when free and higher when bound to something large.)
Chain of Platelet-activating factor acetylhydrolase (Homo sapiens) (Q13093 whole entry, looked up): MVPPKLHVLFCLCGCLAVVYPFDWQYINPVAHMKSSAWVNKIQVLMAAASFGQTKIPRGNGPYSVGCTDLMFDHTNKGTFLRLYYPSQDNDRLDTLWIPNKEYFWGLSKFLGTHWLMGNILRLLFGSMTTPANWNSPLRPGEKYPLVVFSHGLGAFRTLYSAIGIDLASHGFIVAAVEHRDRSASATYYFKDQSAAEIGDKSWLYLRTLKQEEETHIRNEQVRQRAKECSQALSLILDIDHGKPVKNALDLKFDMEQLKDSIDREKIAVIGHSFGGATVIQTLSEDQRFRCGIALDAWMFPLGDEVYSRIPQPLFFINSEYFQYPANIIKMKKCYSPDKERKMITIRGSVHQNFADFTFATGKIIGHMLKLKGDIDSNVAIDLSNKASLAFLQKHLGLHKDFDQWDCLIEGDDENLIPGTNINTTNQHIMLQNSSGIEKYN
On to `CN(C)S(=O)(=O)c1ccc(N2CCCC2)c(C(=O)Nc2cccc(F)c2)c1`, for which the inhibition – broadly, the relative decrease from the control value, in per cent – is -2.43%. With `CNC(=S)N/N=C/c1cn(Cc2ccc(C)cc2)c2ccccc12`, the inhibition is 18.1%. Take `Cc1ccc(Nc2nc(CSc3nnnn3-c3ccccc3)cc(=O)[nH]2)cc1`: the inhibition is 27.2% (active). In the case of `Cc1cccc(C)c1NC(=O)CCS(=O)(=O)c1cccc2nsnc12`, the inhibition was -6.43%.

For `Cc1ccc2cc(/C=N/Nc3ccc(C(=O)O)cc3)c(Cl)nc2c1`, the inhibition is 34% (active). Turning to `COc1cc(-c2noc(C3CCCN(S(=O)(=O)c4cccc(Cl)c4)C3)n2)cc(OC)c1OC` (centres undefined), the inhibition is 1.19%. The value for `COC(=O)c1cc(S(=O)(=O)N2CCN(c3cc(C)ccc3C)CC2)c[nH]1` was -4.07%. The value for `Cc1ccc(-c2noc(CSc3nnc(-c4ccncc4)n3-c3ccc(F)cc3)n2)cc1` was 61.4% (active); that for `COc1ccc(OCC(=O)OCCN(C)C)cc1` was 0.82%; that for `Cc1cc(C)c(C(=O)CSc2nc(C)cc(=O)[nH]2)c(C)c1` was 8.8%. In the case of `Cc1cccc(C)c1NC(=O)CNC(=O)C1CCCC1`, the inhibition is -3.74%.

Regarding `CCN(CC)S(=O)(=O)c1ccc(N2CCN(C)CC2)c(NC(=O)Nc2ccccc2F)c1`, the inhibition was 33.1% (active). With `Cc1cnc(C)c(N2CCN(C(=O)C3CCC(=O)N(CCc4cccc(F)c4)C3)CC2)n1` (centres undefined), the inhibition is 4.96%. `CCC(=O)c1ccc(OCC(=O)Nc2ccc(N3CCCCC3)cc2)cc1`: the inhibition is 3.34%. The value for `Cc1cc(C)n(C(=O)c2ccc(C)c(S(=O)(=O)N3CCOCC3)c2)n1` was 2.24%; that for `Nc1c(C(=O)NCc2ccccc2)sc2nc3c(cc12)C(=O)CCC3` was 9%. On to `C=CCOc1ccc(/C=C/C(=O)OCC(=O)NC2CCCCCC2)cc1`, for which the inhibition is 12%. Regarding `NS(=O)(=O)c1cccc(NC(=O)CSc2nc3ccccc3n2-c2ccccc2)c1`, the inhibition was 33.2% (active). For the compound `O=C(N/N=C\c1cccnc1)c1cc(-c2ccccc2)nc2c(Cl)cccc12`, the inhibition was -1.21%. Take `CC(=O)Nc1ccc(S(=O)(=O)Nc2ccc(N3CCOCC3)c(F)c2)cc1`: the inhibition was 5.29%. With `CC1=CC=CC2=N/C(=N\S(=O)(=O)c3ccc(F)cc3F)c3ccccc3CN12`, the inhibition is 1.76%. For `CC(Oc1ccc(Br)cc1)C(=O)NCC(c1ccco1)N1CCCCC1` (centres undefined), the inhibition is 1.84%.

As to `O=C(CSc1ncnc2c1oc1ccccc12)NC1CCCC1`, the inhibition is -0.51%.

Turning to `O=C(NC(=S)Nc1cccc2c(O)cccc12)c1cccc(Br)c1`, the inhibition is 8.85%.
